Test results from PubChem BioAssay (NCATS).
Records with an inconclusive call do not appear. Unmarked numbers belong to inactive results. The source made the active and inactive calls. Calls come from the whole dose curve; as a rule, active = well fitted curve in the direction sought with a large enough effect; inconclusive = small, poorly fitted or top-dose-only effect, or another doubt; inactive = no such curve, though single readings can be large; an effect the other way counts as inactive or inconclusive.

Experiments:
HeLa = experiment: Primary qHTS to identify gynecologic anti-cancer compounds using libraries of approved drugs and bioactive compounds (AID 1345084); conditions: Gynecologic cancer cell panel viability, ATPlite luminescence, 48 h; series mostly up to 57.5 µM; note: nearly all actives have a fitted effect of over 55% in size
How it was run: (§1)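 ATP-based viability (ATPlite), 1,000 cells/well, 16 h pre-incubation, 48 h compound at 37 C, 5% CO2, 15 min RT before read.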

JEG-3 = experiment: as above; conditions: Gynecologic cancer cell panel viability, ATPlite luminescence, 48 h; series mostly up to 57.5 µM
How it was run: as §1

SKOV3 = experiment: as above; conditions: Gynecologic cancer cell panel viability, ATPlite luminescence, 48 h; series mostly up to 57.5 µM
How it was run: as §1

OV90 = experiment: as above; conditions: Gynecologic cancer cell panel viability, ATPlite luminescence, 48 h; series mostly up to 57.5 µM
How it was run: as §1

Es-2 = experiment: as above; conditions: Gynecologic cancer cell panel viability, ATPlite luminescence, 48 h; series mostly up to 57.5 µM
How it was run: as §1

PA-1 = experiment: as above; conditions: Gynecologic cancer cell panel viability, ATPlite luminescence, 48 h; series mostly up to 57.5 µM
How it was run: as §1

Tov-21-G = experiment: as above; conditions: Gynecologic cancer cell panel viability, ATPlite luminescence, 48 h; series mostly up to 57.5 µM
How it was run: as §1

Tov112D = experiment: as above; conditions: Gynecologic cancer cell panel viability, ATPlite luminescence, 48 h; series mostly up to 57.5 µM
How it was run: as §1

Hek293T = experiment: as above; conditions: Gynecologic cancer cell panel viability, ATPlite luminescence, 48 h, control line for the selectivity index; series mostly up to 57.5 µM
How it was run: as §1

[1] = qHTS assay to identify inhibitors of the type 1 interferon - major histocompatibility complex class I in skeletal muscle: Counter screen cell viability and HiBit confirmation (AID 1347412); conditions: iHSKM muscle cells + IFN-b, HiBiT or CellTiter-Glo, 24 h; for activity change, negative = inhibition: at 45.9 µM (top of the series); for all read-outs here: nearly all actives have a fitted effect of over 60% in size
How it was run: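 After 24 h with human IFN-beta (4 ng/ml) and compound titrations (top 46 uM final, 1:3, 12 points), HLA-B HiBit myoblasts were lysed for either Nano-Glo HiBiT luminescence or CellTiter Glo viability on paired plates.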
% is set by controls: 0 for no effect and ±100 for the full control effect; potency is the fitted concentration of half-maximal effect.

Question: For `COc1cc2c(cc1OC)[C@@H]1[C@H](O)[C@@H](OC)C=C3CCN(C2)[C@H]31`, which Potency (HeLa) is on record?
Answer: inactive

Question: What about the Potency (JEG-3) of the same compound?
Answer: inactive

Question: What about the Potency (SKOV3) of the same compound?
Answer: inactive

Question: For `CCc1cnn2c(NCc3ccc[n+]([O-])c3)cc(N3CCCCC3CCO)nc12` (stereo not drawn), which Potency (JEG-3) is on record?
Answer: inactive

Question: What about the Potency (OV90) of the same compound?
Answer: inactive

Question: With `COc1cc(-c2ncn(/C=C\C(=O)OC(C)C)n2)cc(C(F)(F)F)c1` as the compound, how does the Potency (Es-2) read?
Answer: 0.891 µM (active)

Question: What about the Potency (HeLa) of the same compound?
Answer: 15.8 µM (active)

Question: And the Potency (PA-1)?
Answer: 0.562 µM (active)

Question: What does the source list for `Nc1nccn2c(C3CCC(C(=O)O)CC3)nc(-c3cc4cccc(Cl)c4[nH]3)c12` (stereo not drawn)?
Answer: Potency (Es-2): 28.2 µM (active); Potency (OV90): 10 µM (active); Potency (PA-1): 7.94 µM (active); Potency (SKOV3): 3.16 µM (active); Potency (Tov-21-G): 4.47 µM (active)

Question: For `Cc1ccc(C(=O)N(CCCN)C(c2oc3cc(Cl)ccc3c(=O)c2Cc2ccccc2)C(C)C)cc1` (stereo not drawn), which Potency (OV90) is on record?
Answer: inactive

Question: Which results are given for `CCCCC1CCN(CCCC(=O)c2ccccc2C)CC1`?
Answer: Potency (Es-2): inactive; Potency (HeLa): inactive; Potency (SKOV3): inactive; Potency (Tov-21-G): inactive

Question: With `COC(=O)C1(C)c2[nH]c3ccccc3c2CCN1C(=O)CCl` (stereo not drawn) as the compound, how does the Potency (OV90) read?
Answer: inactive

Question: What about the Potency (Tov-21-G) of the same compound?
Answer: 22.4 µM (active)

Question: Which results are given for `Oc1ccc(CNc2ccccc2F)c2cccnc12`?
Answer: Potency (JEG-3): inactive; Potency (PA-1): 17.8 µM (active)

Question: Which Potency (Es-2) does the source give for `C=CC(=O)Nc1cccc(Nc2nc(Nc3ccc(N4CCN(C(C)=O)CC4)cc3OC)ncc2C(F)(F)F)c1` here?
Answer: inactive

Question: And the Potency (OV90)?
Answer: 15.8 µM (active)

Question: For `COc1cc(OC)c(/C=C/S(=O)(=O)Cc2ccc(OC)c(NCC(=O)O)c2)c(OC)c1`, which Potency (Es-2) is on record?
Answer: 0.316 µM (active)

Question: What about the Potency (HeLa) of the same compound?
Answer: 0.251 µM (active)

Question: What about the Potency (JEG-3) of the same compound?
Answer: 0.447 µM (active)

Question: And the Potency (PA-1)?
Answer: 0.224 µM (active)

Question: And the Potency (Tov112D)?
Answer: 0.316 µM (active)

Question: What does the source list for `C[C@H]1[C@H](O)O[C@@H]2O[C@@]3(C)CC[C@H]4[C@H](C)CC[C@@H]1[C@@]24OO3`?
Answer: Potency (HeLa): 12.6 µM (active); Potency (Hek293T): 8.91 µM (active); Potency (OV90): inactive; Potency (Tov-21-G): 28.2 µM (active)

Question: With `N#Cc1cnc2cnc(NCc3cccnc3)cc2c1Nc1ccc(F)c(Cl)c1` as the compound, how does the Potency (HeLa) read?
Answer: inactive

Question: And the Potency (JEG-3)?
Answer: inactive

Question: Which results are given for `CCN1CCN(Cc2ccc(NC(=O)Nc3ccc(Oc4cc(NC)ncn4)cc3)cc2C(F)(F)F)CC1`?
Answer: Potency ([1]; HiBiT): 5.57 µM (active); activity change, negative = inhibition ([1]; Viability): -17.1%

Question: Which Potency (Es-2) does the source give for `CCOC(=O)Nc1cc(-c2ccc(C)c(NS(C)(=O)=O)c2)nn2c(C)nnc12` here?
Answer: 12.6 µM (active)

Question: What about the Potency (OV90) of the same compound?
Answer: 12.6 µM (active)

Question: What about the Potency (PA-1) of the same compound?
Answer: 31.6 µM (active)

Question: What about the Potency (SKOV3) of the same compound?
Answer: 7.08 µM (active)

Question: What does the source list for `CC(=O)O[C@H]1CC(C)(C)CC2[C@@]13[C@H](O)C[C@]1(C)[C@@]2(CCC2[C@@]4(C)CC[C@H](O[C@@H]5OC[C@H](O[C@@H]6O[C@H](CO)[C@@H](O)[C@H](O)[C@H]6O[C@@H]6OC[C@@H](O)[C@H](O)[C@H]6O)[C@H](O)[C@H]5O[C@@H]5O[C@H](CO)[C@@H](O)[C@H](O)[C@H]5O)C(C)(C)C4CC[C@]21C)O[C@@H]3O` (stereo partly drawn)?
Answer: activity change, negative = cytotoxicity (HeLa): -7.2% [at 11.6 µM]; Potency (JEG-3): 2.82 µM (active); Potency (OV90): 3.16 µM (active)

Question: For `CC(O)/C=C/C1(O)C2(C)COC1(C)CC(O)C2` (stereo not drawn), which Potency (Es-2) is on record?
Answer: inactive

Question: And the Potency (PA-1)?
Answer: inactive

Question: What does the source list for `CC(=O)NC1=NN(C(C)=O)C(C)(c2ccccc2)S1` (stereo not drawn)?
Answer: Potency (HeLa): 14.1 µM (active); Potency (OV90): inactive; Potency (PA-1): 3.98 µM (active); Potency (Tov112D): 3.16 µM (active)

Question: Which Potency (HeLa) does the source give for `Cn1cc(S(=O)(=O)c2ccc(Cl)cc2)c2cccc(N3CCNCC3)c21` here?
Answer: inactive

Question: What about the Potency (Tov-21-G) of the same compound?
Answer: 20 µM (active)

Question: What about the Potency (Tov112D) of the same compound?
Answer: 28.2 µM (active)

Question: With `C=CC(=O)Nc1cccc(CN2C(=O)N(c3c(Cl)c(OC)cc(OC)c3Cl)Cc3cnc(NCCCCN(CC)CC)nc32)c1` as the compound, how does the Potency (Es-2) read?
Answer: inactive

Question: What about the Potency (Hek293T) of the same compound?
Answer: inactive

Question: What about the Potency (JEG-3) of the same compound?
Answer: inactive

Question: And the Potency (OV90)?
Answer: inactive

Question: With `CCN(CC)c1ccc2c(O)c(C=Nc3ccc(CC(=O)O)c(-c4c5c(nc6ccccc46)CCC(C(=O)NN)C5)c3)c(=O)oc2c1` (stereo not drawn) as the compound, how does the Potency (Tov112D) read?
Answer: inactive

Question: With `NC(=O)Nc1cc(-c2cccc(F)c2)sc1C(=O)NC1CCCNC1` (stereo not drawn) as the compound, how does the Potency (Hek293T) read?
Answer: 0.447 µM (active)

Question: What about the Potency (OV90) of the same compound?
Answer: 5.62 µM (active)

Question: With `C[C@@H](Oc1cc(-n2cnc3ccc(OC4CCN(C)CC4)cc32)sc1C(N)=O)c1ccccc1C(F)(F)F` as the compound, how does the Potency (PA-1) read?
Answer: 0.316 µM (active)

Question: Which Potency (Hek293T) does the source give for `CNC(=O)c1cccc(-c2ccc3c(N4CCOC[C@@H]4C)nc(N4CCOC[C@@H]4C)nc3n2)c1` here?
Answer: 1.41 µM (active)

Question: And the Potency (JEG-3)?
Answer: inactive

Question: And the Potency (OV90)?
Answer: 1.26 µM (active)

Question: And the Potency (PA-1)?
Answer: 1.58 µM (active)

Question: What about the Potency (SKOV3) of the same compound?
Answer: 1.58 µM (active)

Question: And the Potency (Tov-21-G)?
Answer: 1.41 µM (active)

Question: Which Potency (HeLa) does the source give for `C[C@@H]1C[C@@H]2O[C@H]2/C=C\C=C\C(=O)Cc2c(Cl)c(O)cc(O)c2C(=O)O1` here?
Answer: inactive

Question: What about the Potency (JEG-3) of the same compound?
Answer: inactive

Question: And the Potency (PA-1)?
Answer: 10 µM (active)

Question: And the Potency (Tov112D)?
Answer: inactive

Question: What does the source list for `COc1cc(C2c3cc4c(c(O)c3CC(CO)C2C(=O)O)OCO4)cc(OC)c1O` (stereo not drawn)?
Answer: Potency (Es-2): 3.55 µM (active); Potency (Hek293T): 3.98 µM (active); Potency (PA-1): 2 µM (active); Potency (SKOV3): 11.2 µM (active); Potency (Tov112D): 4.47 µM (active)

Question: With `O=C(CSc1nc2c(c(=O)n1-c1ccccc1)SCC2)Nc1ccc(-c2ccccc2)cn1` as the compound, how does the Potency (Es-2) read?
Answer: 0.224 µM (active)

Question: And the Potency (HeLa)?
Answer: 0.158 µM (active)

Question: What about the Potency (OV90) of the same compound?
Answer: 1.26 µM (active)

Question: And the Potency (Tov-21-G)?
Answer: 0.316 µM (active)

Question: And the Potency (Tov112D)?
Answer: 0.158 µM (active)

Question: With `CCOc1cc2ncc(C#N)c(Nc3ccc(F)c(Cl)c3)c2cc1NC(=O)/C=C/CN(C)C` as the compound, how does the Potency (Hek293T) read?
Answer: 25.1 µM (active)

Question: What about the Potency (OV90) of the same compound?
Answer: inactive

Question: And the Potency (SKOV3)?
Answer: 0.398 µM (active)

Question: And the Potency (Tov-21-G)?
Answer: 1 µM (active)

Question: What about the Potency ([1]; HiBiT) of the same compound?
Answer: 1.98 µM (active)

Question: What about the Potency ([1]; Viability) of the same compound?
Answer: 17.6 µM (active)

Question: Which Potency (Hek293T) does the source give for `CCNC(=O)Nc1ccc(-c2nc3c(c(N4CCOC[C@@H]4C)n2)CCN(c2ncccn2)C3)cc1` here?
Answer: 1 µM (active)

Question: And the Potency (JEG-3)?
Answer: inactive

Question: And the Potency (OV90)?
Answer: 1.26 µM (active)

Question: And the Potency (PA-1)?
Answer: 1.12 µM (active)

Question: With `CCS(=O)(=O)N1CCN(c2ccc(Nc3ncc(C(N)=O)c(NC4CC4)n3)cc2)CC1` as the compound, how does the Potency (JEG-3) read?
Answer: inactive

Question: And the Potency (OV90)?
Answer: 12.6 µM (active)

Question: And the Potency (Tov112D)?
Answer: inactive

Question: What about the Potency ([1]; HiBiT) of the same compound?
Answer: 1.98 µM (active)

Question: And the activity change, negative = inhibition ([1]; Viability)?
Answer: 5.56%

Question: For `CC(C)(C#N)c1ccc(N2C(=O)OCc3cnc4ccc(-c5cnc6ccccc6c5)cc4c32)cc1`, which Potency (Hek293T) is on record?
Answer: 12.6 µM (active)

Question: What about the Potency (JEG-3) of the same compound?
Answer: inactive

Question: And the Potency (PA-1)?
Answer: 12.6 µM (active)

Question: And the Potency (SKOV3)?
Answer: 2.82 µM (active)

Question: What about the Potency (Tov-21-G) of the same compound?
Answer: 10 µM (active)

Question: Which Potency (Tov112D) does the source give for `COc1cc2ncnc(Nc3cccc(Cl)c3F)c2cc1OC(=O)N1CCN(C)C[C@H]1C` here?
Answer: 22.4 µM (active)

Question: With `CCC1C(=O)N(C)c2cnc(Nc3ccc(C(=O)NC4CCC(N5CCN(CC6CC6)CC5)CC4)cc3OC)nc2N1C(C)C` (stereo not drawn) as the compound, how does the Potency (PA-1) read?
Answer: 0.316 µM (active)
